# Assay results published in PubChem BioAssay (Tox21).
# Inconclusive results are not listed. A call without a number means that no potency is given here. The source made the active and inactive calls. Calls follow the shape of the dose curve; as a rule, active = well fitted inhibition curve with a large enough effect in the repeat runs; inconclusive = weak or mixed curves; inactive = no such curve, though single readings can be large or run the other way.
# Target: Cytochrome P450 2C19 (Homo sapiens) (UniProt P33261)
# Experiment: Cytochrome P450 Family 2 Subfamily C Member 19 (CYP2C19) small molecule antagonists: luciferase reporter qHTS assay (AID 1671197); also: nearly all actives have a fitted effect of over 65% in size
# Conditions: P450-Glo CYP2C19 enzyme, luciferin luminescence, 1 h; series mostly up to 115 µM
# How it was run: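 Inhibition of CYP2C19 was scored from loss of luminescence in a P450-Glo proluciferin substrate assay, NADPH-started and run 1 h at 37C, with ketoconazole as positive control.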
# Potency is read from the fitted curve at half-maximal effect.
# Cytochrome P450 2C19 (Homo sapiens), sequence (P33261 whole entry, looked up): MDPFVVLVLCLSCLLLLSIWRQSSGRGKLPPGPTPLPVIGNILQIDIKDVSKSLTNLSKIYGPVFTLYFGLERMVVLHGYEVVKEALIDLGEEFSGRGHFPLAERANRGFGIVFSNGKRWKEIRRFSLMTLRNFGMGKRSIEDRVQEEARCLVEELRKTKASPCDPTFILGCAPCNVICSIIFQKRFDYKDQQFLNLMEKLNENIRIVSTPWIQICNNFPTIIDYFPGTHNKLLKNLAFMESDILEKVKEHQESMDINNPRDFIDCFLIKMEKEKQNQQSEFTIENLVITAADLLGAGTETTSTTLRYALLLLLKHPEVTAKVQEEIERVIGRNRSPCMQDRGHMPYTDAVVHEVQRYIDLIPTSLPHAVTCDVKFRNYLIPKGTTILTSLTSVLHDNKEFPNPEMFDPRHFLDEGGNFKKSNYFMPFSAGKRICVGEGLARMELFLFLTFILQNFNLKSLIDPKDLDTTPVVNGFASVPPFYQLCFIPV
row,SMILES,Potency
1,CC(=O)NCCCCCC(=O)O,inactive
2,COc1cc(N)ccc1C,1.98 µM (active)
3,CC(S)C(=O)NCC(=O)O (stereo not given),inactive
4,Cc1ccc2ccc(Cl)cc2n1,inactive
5,CC(C)(C)NC(N)=O,71 µM (active)
6,O=C(O)Cc1ccc(Cl)cc1Cl,inactive
7,O=C(O)c1ccc(Cl)cc1Cl,inactive
8,COP(=O)(OC)OC(c1ccc(Cl)cc1)P(=O)(OC)OC (stereo not given),inactive
9,CCCOC(OCCC)OCCC,inactive
10,CC(CO)c1ccccc1 (stereo not given),inactive
11,CCCCNC1CC(C)(C)NC(C)(C)C1,inactive
12,NS(=O)(=O)c1ccc(NC(=O)CCC(=O)O)cc1,inactive
13,CC/C=C\CC1=C(C)CCC1=O,63.3 µM (active)
14,OCCC(F)(F)C(F)(F)C(F)(F)C(F)(F)C(F)(F)C(F)(F)C(F)(F)C(F)(F)F,inactive
15,CCCCCCOC(=O)CC,inactive
16,BrCc1cccc(Oc2ccccc2)c1,7.96 µM (active)
17,COc1cc(C(=S)N2CCOCC2)cc(OC)c1OC,21.9 µM (active)
18,CN(C)c1ccc(C=O)cc1,79.6 µM (active)
19,COC(=O)c1ccccc1C(=O)c1ccc(OCCN2CCCCC2)cc1,inactive
20,CC(=O)c1sc(C)nc1C,inactive
21,COc1ccc(C2CNC(=O)C2)cc1OC1CCCC1 (stereo not given),inactive
22,CCOc1cc(NC(C)=O)ccc1C(=O)OC,inactive
23,CCCCCCCCSCC,inactive

# Target: Cytochrome P450 2C9 (Homo sapiens) (UniProt P11712)
# Experiment: Cytochrome P450 Family 2 Subfamily C Member 9 (CYP2C9) small molecule antagonists: luciferase reporter qHTS assay (AID 1671198); also: nearly all actives have a fitted effect of over 50% in size
# Conditions: P450-Glo CYP2C9 enzyme assay, luciferin luminescence; series mostly up to 115 µM
# How it was run: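 CYP2C9 activity was measured with a P450-Glo proluciferin substrate. Enzyme–substrate mix was held with compound for 10 min at room temperature, then NADPH regeneration solution was added for 1 h at 37C. Luciferin product was read as luminescence.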
# Cytochrome P450 2C9 (Homo sapiens), sequence (P11712 whole entry, looked up): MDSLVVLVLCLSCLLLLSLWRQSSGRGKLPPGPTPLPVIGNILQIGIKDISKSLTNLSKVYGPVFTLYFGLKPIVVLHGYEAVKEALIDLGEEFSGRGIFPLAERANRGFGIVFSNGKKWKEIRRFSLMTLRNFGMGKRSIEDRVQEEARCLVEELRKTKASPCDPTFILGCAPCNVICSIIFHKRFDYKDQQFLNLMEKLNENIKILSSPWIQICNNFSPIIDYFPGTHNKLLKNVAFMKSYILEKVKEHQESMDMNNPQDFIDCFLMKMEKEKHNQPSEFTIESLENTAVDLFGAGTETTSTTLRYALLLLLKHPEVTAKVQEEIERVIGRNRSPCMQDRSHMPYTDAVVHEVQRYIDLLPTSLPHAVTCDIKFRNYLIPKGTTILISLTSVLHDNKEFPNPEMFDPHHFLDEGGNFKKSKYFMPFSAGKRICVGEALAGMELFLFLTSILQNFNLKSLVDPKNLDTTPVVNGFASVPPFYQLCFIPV
row,SMILES,Potency
1,Cc1ccccc1N=O,inactive
2,CCCCCOC(=O)CCC,inactive
3,Oc1ccccc1-c1nnco1,inactive
4,CCOCCOC(=O)/C=C/c1ccc(OC)cc1,13.8 µM (active)
5,Cc1ccc(S(=O)(=O)O)c(C)c1,inactive
6,O=C(OCc1ccccc1)C(=O)OCc1ccccc1,inactive
7,CC(C)N(c1ccccc1)C(C)C,inactive
8,CN(C)C(=O)CNC(=O)Cc1ccccc1,inactive
9,CCC(C)(CCC(C)C)C(=O)O (stereo not given),35.6 µM (active)
10,CCOC(=O)[C@H](CCc1ccccc1)N[C@@H](C)C(=O)N1C(=O)N(C)C[C@H]1C(=O)O,inactive
11,O=C1CC(c2ccc(Cl)cc2)CC(=O)N1,inactive
12,C[C@H](CCC(=O)O)[C@H]1CC[C@H]2[C@@H]3C(=O)C[C@@H]4CC(=O)CC[C@]4(C)[C@H]3CC(=O)[C@]12C,inactive
13,CC1=CCC(C(C)C)=CC1,inactive
14,CC(=O)Nc1ccc(S(=O)(=O)Nc2ccc([N+](=O)[O-])cc2)cc1,13.8 µM (active)
15,CC(=O)NCCCCCC(=O)O,inactive
16,COc1cc(N)ccc1C,6.26 µM (active)
17,CC(S)C(=O)NCC(=O)O (stereo not given),inactive
18,Cc1ccc2ccc(Cl)cc2n1,inactive
19,CC(C)(C)NC(N)=O,inactive

row,SMILES,Potency
1,O=C(O)Cc1ccc(Cl)cc1Cl,inactive
2,O=C(O)c1ccc(Cl)cc1Cl,inactive
3,COP(=O)(OC)OC(c1ccc(Cl)cc1)P(=O)(OC)OC (stereo not given),inactive
4,CCCOC(OCCC)OCCC,inactive
5,CC(CO)c1ccccc1 (stereo not given),inactive
6,CCCCNC1CC(C)(C)NC(C)(C)C1,inactive
7,NS(=O)(=O)c1ccc(NC(=O)CCC(=O)O)cc1,inactive
8,CC/C=C\CC1=C(C)CCC1=O,inactive
9,OCCC(F)(F)C(F)(F)C(F)(F)C(F)(F)C(F)(F)C(F)(F)C(F)(F)C(F)(F)F,inactive
10,CCCCCCOC(=O)CC,inactive
11,BrCc1cccc(Oc2ccccc2)c1,79.6 µM (active)
12,COc1cc(C(=S)N2CCOCC2)cc(OC)c1OC,inactive
13,CN(C)c1ccc(C=O)cc1,35.6 µM (active)
14,COC(=O)c1ccccc1C(=O)c1ccc(OCCN2CCCCC2)cc1,inactive
15,CC(=O)c1sc(C)nc1C,inactive
16,COc1ccc(C2CNC(=O)C2)cc1OC1CCCC1 (stereo not given),inactive
17,CCOc1cc(NC(C)=O)ccc1C(=O)OC,inactive
18,CCCCCCCCSCC,inactive
